Shown are actives, neighbours in structure and some others; about 2.4% of the full set was active somewhere.
Pol kappa inh: qHTS for Inhibitors of Polymerase Kappa. DNA polymerase kappa (Homo sapiens), Q9UBT6. purified Pol kappa, fluorescent DNA synthesis assay, 10 min. Potency, µM (top dose mostly 107 µM), hits mostly inhibitors. 0.53% of 400,000 active. AID 588579, 2011
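Readout: fluorescence, taken kinetically at 0 and 10 min. Conditions: 10 nM Pol kappa, 15 min RT compound preincubation, 50 nM substrate final. Controls: enzyme-free buffer wells.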
Pol beta inh: qHTS Assay for Inhibitors of DNA Polymerase Beta; Potency, µM (series often up to 114 µM), most hits filed as inhibitors; P06746; 1.3% of 340,000 active; Pol beta primer extension/strand displacement, fluorescence kinetic
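10 nM enzyme + cpd, 15 min RT; start with substrate 50 nM final; read 0 min and after 10 min RT. Corrected, normalized data; 4-parameter Hill curve fit.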
POLI inh: qHTS for Inhibitors of Polymerase Iota | DNA polymerase iota (Homo sapiens), Q9UNA4 | 1% of 390,000 active | Potency, µM (series often up to 115 µM), hits mostly inhibitors | Pol iota fluorescent replication assay, 10 min
Target sequence (Q9UNA4 whole entry, looked up): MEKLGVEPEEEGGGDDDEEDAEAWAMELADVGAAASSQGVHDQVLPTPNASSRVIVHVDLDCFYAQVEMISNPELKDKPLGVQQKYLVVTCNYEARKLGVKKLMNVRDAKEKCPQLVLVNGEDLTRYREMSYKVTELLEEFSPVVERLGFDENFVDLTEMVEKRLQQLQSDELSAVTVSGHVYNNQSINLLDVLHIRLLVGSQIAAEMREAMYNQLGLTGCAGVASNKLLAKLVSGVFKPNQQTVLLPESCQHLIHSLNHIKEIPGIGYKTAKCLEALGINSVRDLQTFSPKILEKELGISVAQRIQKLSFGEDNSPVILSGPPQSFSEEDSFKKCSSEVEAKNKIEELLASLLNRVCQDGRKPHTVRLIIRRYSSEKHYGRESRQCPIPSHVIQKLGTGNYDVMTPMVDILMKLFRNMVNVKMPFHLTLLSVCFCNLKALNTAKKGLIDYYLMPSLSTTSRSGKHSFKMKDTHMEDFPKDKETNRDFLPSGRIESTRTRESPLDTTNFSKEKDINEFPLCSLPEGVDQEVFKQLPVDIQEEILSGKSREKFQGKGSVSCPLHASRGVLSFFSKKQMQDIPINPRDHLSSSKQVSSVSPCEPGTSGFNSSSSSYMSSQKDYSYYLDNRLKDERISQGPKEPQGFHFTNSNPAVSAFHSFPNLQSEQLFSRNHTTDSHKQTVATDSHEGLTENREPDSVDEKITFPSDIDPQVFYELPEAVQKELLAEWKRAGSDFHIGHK
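Fluorescent replication assay read twice, at 0 min and 10 min after adding 50 nM (final) substrate. Enzyme (10 nM) and compounds were first incubated 15 min at room temperature; enzyme-free buffer wells were negative controls.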
WRN helicase inh: qHTS for Inhibitors of WRN Helicase | WRN helicase unwinding, fluorescent forked duplex, kinetic | AID 651768, 2012 | Bifunctional 3'-5' exonuclease/ATP-dependent helicase WRN (Homo sapiens), Q14191 | 0.46% of 360,000 active | Potency, µM (titrated, usually from 114 µM), most hits filed as inhibitors; also: nearly all actives have a fitted effect of over 55% in size
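WRN at 20 nM final preincubated with compound 15 min at room temperature; reaction started with 100 nM fluorophore/quencher forked duplex oligonucleotide and 2 mM ATP final. Unwinding followed kinetically by red fluorescence (ex 525, em 598 nm).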
FEN1 inh: qHTS Assay for the Inhibitors of Human Flap endonuclease 1 (FEN1) | P39748 | Recombinant FEN1 flap cleavage, fluorescence, 15 min | Potency, µM (doses to about 114 µM), most hits filed as inhibitors | 0.35% of 390,000 active; also: nearly all actives have a fitted effect of over 65% in size
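Reaction started by adding substrate (50 nM final) to 10 nM enzyme after 15 min room-temperature compound preincubation. Reads at 0 and 15 min, with data normalized and fitted to a four-parameter Hill equation.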
Pol eta inh: qHTS for Inhibitors of Polymerase Eta | AID 588591, 2011 | Potency, µM (series often up to 114 µM), usual class: inhibitors | 1.2% of 390,000 active | DNA polymerase eta (Homo sapiens), Q9Y253 | recombinant Pol eta, fluorescent DNA replication assay
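Pol eta at 10 nM preincubated with compounds 15 min at room temperature; reaction started with fluorescent substrate (50 nM final) and read kinetically at 0 and 10 min.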
Numbers stand for hits; i = inactive; ? = inconclusive; nt = not tested or not shown; ! = a repeat was not active; [ ] = another dose, or the depositor's remark. Calls follow the shape of the dose curve; as a rule, active = well fitted curve in the direction sought with a large enough effect; inconclusive = small, poorly fitted or top-dose-only effect, or another doubt; inactive = no such curve, though single readings can be large; an effect the other way counts as inactive or inconclusive.

SMILES	Pol kappa inh	Pol beta inh	POLI inh	WRN helicase inh	FEN1 inh	Pol eta inh
COc1ccc(C2SCC(=O)N2c2ccccc2)cc1 (stereo not drawn)	i	i	i	i	i	i
O=c1cc(NCc2ccco2)[nH]c(=O)n1-c1ccc(Br)cc1	?	i	50µM	i[11.6 µM]	i	?
CC1=CCC(C(C)(C)O)CC1 (stereo not drawn)	i	nt	nt	nt	nt	nt
Cc1nc([N+](=O)[O-])cn1CC(O)c1ccc2c(c1)OCO2 (stereo not drawn)	i	nt	?	nt	i	nt
O=C(/C=C/c1ccco1)N(Cc1ccc(Cl)cc1)C1CCS(=O)(=O)C1 (stereo not drawn)	?	i	40µM	i	i	?
c1ccc(-c2nc3nonc3c3nc4ccccc4n23)cc1	i	45µM	i	i	i	i
CCCC[C@@H](C)/C=C(C)/C=C(\C)C(=O)NC1=C[C@@](O)(/C=C/C=C/C=C/C(=O)NC2=C(O)CCC2=O)[C@@H]2O[C@@H]2C1=O	27µM	nt	nt	nt	nt	nt
Cc1ccc(Cn2c(C3CCCN3c3nc(-c4cc(Cl)c(N)c(Cl)c4)cs3)nc3cc(C(=O)NCCCO)ccc32)cc1 (stereo not drawn)	i	nt	45µM	i	i	i
COc1ccccc1OCC(=O)Nc1nnc(-c2ccco2)s1	i	35.5µM	?	i	i	?
CC[C@]12c3[nH]c4cc(-c5ccco5)ccc4c3CCN1C(=O)[C@@H](CC(=O)NCc1ccco1)C[C@@H]2C(=O)N1CCN(C(=O)c2ccco2)CC1	i	nt	50.1µM	i[11.6 µM]	i	i
N#Cc1c(-c2ccccc2)cc(-c2ccc3c(c2)OCO3)[nH]c1=O	i	nt	i	i	i	i
COc1ccc(NC(=S)NC(NC(=O)CCl)C(Cl)(Cl)Cl)c([N+](=O)[O-])c1 (stereo not drawn)	i	i	?	i	i	50µM
CO[C@@]1(NC(=O)Cc2cccs2)C(=O)N2C(C(=O)O)=C(COC(N)=O)CSC21 (stereo partly drawn)	31.6µM	nt	nt	nt	nt	nt
Cc1nc(-c2cccc(NC(=O)C(C)Oc3ccccc3)c2)cs1 (stereo not drawn)	i	i	?	i	i	28µM
Cc1cc(SCc2cccc([N+](=O)[O-])c2)nc(=O)[nH]1	i	?	?	i	i	i
CC[n+]1c(/C=C2\Sc3ccccc3N2C)ccc2cccc(C)c21	i	28.2µM	?	50.1µM	12.6µM	?
COc1ccc(Nc2cc(C)nc(N3CCOCC3)n2)cc1	i	i	32µM	i	i	i
Cc1[nH]c2ccccc2c1C(c1c[nH]c2ccccc12)c1c(C)[nH]c2ccccc12	i	nt	i	nt	i	nt
O=C(CCN1CCCC1Cc1ccccc1)c1ccc2c(c1)OCCO2 (stereo not drawn)	i	i	?	56µM	i	i
O=C(NNC(=O)C1CC(c2cccs2)=NO1)Nc1ccc(Cl)cc1 (stereo not drawn)	i	45µM	?	i	i	i
COc1cc2c(NC3CCN(C)CC3)nc(N3CCCN(C)CC3)nc2cc1OCCOCCN(C)C	i	nt	?	nt	28µM	nt
COc1ccc(/C=N/NC(=O)c2nnn(-c3nonc3N)c2-c2cccc(OC)c2)cc1	i	i	i	i	i	i
COc1ccc(NC(=O)CSc2ncc3c(n2)-c2ccccc2N(Cc2ccc(C)cc2)S3(=O)=O)cc1Cl	i	?	i	nt	i	i
O=C(Nc1nc(-c2ccccn2)cs1)C1CC(=O)N(c2ccc3c(c2)OCCO3)C1 (stereo not drawn)	?	13µM	20µM	i[11.6 µM]	i	?
CC(C)(C)OC(=O)NS(=O)(=O)Nc1ccccc1Br	i	nt	i	nt	i	nt
SMILES	Pol kappa inh	Pol beta inh	POLI inh	WRN helicase inh	FEN1 inh	Pol eta inh
C[C@H](NC(=O)Cc1cc(F)cc(F)c1)C(=O)N[C@@H](C(=O)OC(C)(C)C)c1ccccc1	i	nt	nt	nt	nt	nt
CCOc1ccc(C(=O)Nc2ccc(C(=O)OCc3cc(=O)n4c(C)csc4n3)cc2)cc1	i	18µM	?	nt	i	i
CCCCc1cc(=O)oc2cc(C)cc(OC(C)C(=O)NC(Cc3c[nH]c4ccc(O)cc34)C(=O)O)c12 (stereo not drawn)	i	i	i	i	i	i
COc1cccc(CNC(=O)COC(=O)c2c(C)nn(-c3ccccc3)c2Cl)c1	i	nt	?	i	i	13µM
N#Cc1c(SCC(=O)Nc2ccc(C(F)(F)F)cc2)sc2c(O)cc(=O)[nH]c12	i	i	i	i	i	i
CCOc1ccc(NC(=O)CSc2oc(-c3cccs3)nc2S(=O)(=O)c2ccc(Cl)cc2)cc1	i	i	i	nt	i	i
CCNc1nc(NCC)n2c(SCC(=O)Nc3cccc(Cl)c3)nnc2n1	?	nt	?	i	i	14µM
Clc1nssc1=Nc1ccccc1	i	i	i	?	i	i
CC(CCC(C)[n+]1cccc(C#N)c1)[n+]1cccc(C#N)c1 (stereo not drawn)	i	nt	?	nt	i	nt
Cc1ccc(-c2ccc(S(=O)(=O)Nc3cccnc3)cc2)cc1	i	50µM	i	i	i	i
O=C1Cc2cccc(=O)c(O)c2C(=O)O1	nt	nt	nt	i	nt	8.9µM
Cc1ccc(NC(=O)COC(=O)c2ccccc2OCC(=O)Nc2ccc(Br)cc2)c(Br)c1	i	nt	i	nt	i	nt
Cc1ccc(-c2c(C3C4C=CCCC4(C)C(=O)N3Cc3ccccc3)ccc3ccccc23)cc1 (stereo not drawn)	i	nt	i	nt	i	nt
Cc1cc(/C=C2\SC(=S)NC2=O)c(C)n1C1CC1	?	25µM	?	?	i	?
COc1ccc(C(=O)Nc2cccc(NC(=O)c3ccc(OC)c(OC)c3)n2)cc1OC	i	22.4µM	?	i	i	i
CN1CCc2c(cc(O)c(O)c2Cl)C(c2cccc(Cl)c2)C1 (stereo not drawn)	nt	i	?	nt	nt	i
O=C1C=C(O)CC(c2ccc(Cl)c(Cl)c2)C1 (stereo not drawn)	i	i	i	i	i	i
COc1ccc(OC)c(NC(=O)CSC2=C(C#N)C(c3ccco3)C3=C(CCCC3=O)N2)c1 (stereo not drawn)	i	i	i	i	i	i
O=C1Nc2ccc(S(=O)(=O)NCc3ccco3)c3cccc1c23	i	nt	40µM	i[11.6 µM]	i	20µM
N#CCCn1c(=O)c(-c2ccccc2)nc2cnc(N3CCOCC3)nc21	i	nt	nt	nt	nt	nt
Cn1cc(C(=O)N/N=C/C2=C(N3CCOCC3)C(=C/c3ccc([N+](=O)[O-])cc3)/CC2)ccc1=O	i	nt	50µM	i	i	?
CC(c1ccc(N(C)C)cc1)c1ccnc2ccccc12 (stereo not drawn)	i	nt	i	nt	i	nt
CCN(CC)c1ccc(NC(=O)CSc2nc(C)cc(=O)[nH]2)cc1	i	i	?	i	i	i
CC1(S(=O)(=O)O)CC(=O)c2ccccc2C1=O (stereo not drawn)	i	?	6.3µM	i[11.6 µM]	?	?
CCCC[C@@H]1C[C@H]1[C@@H](NC(=O)c1ccco1)c1ccc(C(=O)OC)cc1	i	nt	i	i	i	31.6µM
O=C1c2cccnc2C(=O)N1c1nc(-c2ccccc2)cs1	i	nt	?	nt	i	nt
O=C1CC(c2ccccc2)=NN1c1nc(-c2ccccc2)cs1	40µM	32µM	20µM	i[11.6 µM]	?	i
O=C(Nc1ccc(Cl)c(Cl)c1)c1cc(S(=O)(=O)N2CCN(c3cccc(Cl)c3)CC2)ccc1F	i	i	i	nt	i	i
